{"source": "PubChem BioAssay (NCI)", "note": "About 83,000 compounds went through this panel and 20% of them were active in at least one assay; those are over-represented in the sample as a whole.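 Step 1: grow cells in 96-well plates. Step 2: add test compound at a single concentration. Step 3: incubate 48 h. Step 4: record percent growth.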 Unmarked numbers belong to inactive results. Activity calls are given as the source filed them. The calls were made as follows: active = growth percent below 10; inactive = the rest.", "data": [{"system": "SF-295 CNS", "assay": "NCI-60 one-dose screen, 48 h (100 = growth as untreated, 0 = no growth, -100 = all killed)", "settings": "10 µM unless noted", "values": [{"smiles": "CC(=O)Nc1ccc2c(c1)c(NC(C)=O)nn2C(=O)Nc1ccc(Cc2ccccc2)cc1", "growth": "54%"}, {"smiles": "Cc1ccc2c(c1)O/C(=C\\c1cccc(OCC(=O)c3ccccc3)c1)C2=O", "growth": "89.4%"}, {"smiles": "Nc1nc(SCc2ccccc2)c2ncn(C3CCCC3)c2n1", "growth": "101%"}, {"smiles": "Cn1c2ccccc2c2c3c(c4c5ccccc5n(CCCCCC#N)c4c21)C(=O)N(O)C3=O", "growth": "9.59% (active)"}, {"smiles": "CCN(CC)Cc1cc(Nc2c3ccc(Cl)cc3nc3c(C)cccc23)ccc1O", "growth": "-43.6% (active)"}, {"smiles": "CS(=O)(=O)c1ccc(-c2cnc3ccc(-c4cccc(S(C)(=O)=O)c4)nn23)cc1", "growth": "53.7%"}, {"smiles": "COc1ccc(CCN2CCCn3c2nc2ccccc2c3=O)cc1", "growth": "20.4%"}, {"smiles": "CC#CC#Cc1cccc(=O)o1", "growth": "96.1%"}, {"smiles": "c1ccc2c(Nc3cccc4ccccc34)cccc2c1", "growth": "69.1%"}, {"smiles": "c1ccc(CSc2ncnc3nc[nH]c23)nc1", "growth": "104%"}, {"smiles": "O=C(O)c1cccnc1Br", "growth": "96.1%"}, {"smiles": "COc1ccc(-c2cc(-c3cccnc3)nc3sc4c(=O)n(-c5ccc(C)cc5)cnc4c23)cc1OC", "growth": "101%"}, {"smiles": "CNC(=O)c1cc(Oc2ccc3nc(NC(=O)Nc4ccc(CN5CCOCC5)c(C(F)(F)F)c4)sc3c2)ccn1", "growth": "11%"}, {"smiles": "CCN(CC)CCCC(C)NCCCNc1cccc2cccnc12", "note": "(centres undefined)", "growth": "98%"}, {"smiles": "CCCCN(CCCC)Cc1c(C)[nH]c2cc(OC)ccc2c1=O", "growth": "98.3%"}, {"smiles": "O=C1C[C@H](Sc2nc(-c3ccc(F)cc3)cc(C(F)(F)F)n2)[C@H]2CO[C@@H]1O2", "growth": "109%"}, {"smiles": "CCCCOc1ccc(NC(=O)n2nc(NC(C)=O)c3cc(NC(C)=O)ccc32)cc1", "growth": "84%"}, {"smiles": "CSc1ncnc2c1ncn2C1CCCO1", "note": "(centres undefined)", "growth": "104%"}, {"smiles": "Oc1ccccc1N=Cc1c(O)ccc2ccccc12", "growth": "53.9%"}, {"smiles": "Cn1c2ccccc2c2c3[nH]c(=O)[nH]c(=O)c3c3c4ccccc4n(C)c3c21", "growth": "69.6%"}, {"smiles": "CCOC(=O)c1c2ncccc2n2c(=O)n(-c3ccc(Cl)cc3)nnc12", "growth": "9.85% (active)"}, {"smiles": "O=C(COc1cccc(/C=C2/Oc3ccccc3C2=O)c1)Nc1nccs1", "growth": "203%"}, {"smiles": "NS(=O)(=O)c1ccc(Nc2nc3n[nH]c(Nc4ccccc4)c3c(=O)[nH]2)cc1", "growth": "102%"}, {"smiles": "OCCNCCNc1c2ccccc2nc2ccccc12", "growth": "95.4%"}, {"smiles": "COc1ccc(OCC(=O)Nc2ccc(-c3nc4ccccc4s3)cc2C)cc1", "growth": "99.8%"}, {"smiles": "CCCCNP1(NCCCC)=NP(NCCCC)(NCCCC)=NP(NCCCC)(NCCCC)=NP(NCCCC)(NCCCC)=N1", "growth": "-25% (active)"}, {"smiles": "COCCCN=C(N)c1ccc(NC(=O)c2ccc(C(=O)Nc3ccc(C(N)=NCCCOC)cc3)cc2)cc1", "growth": "93.7%"}, {"smiles": "Cn1c2ccccc2c2c3c(c4c5ccccc5[nH]c4c21)C(=O)N(N)C3=O", "growth": "27.1%"}, {"smiles": "CCN(CC)Cc1cc(Nc2c3ccccc3nc3cc(Cl)ccc23)ccc1O", "growth": "-38.3% (active)"}, {"smiles": "COc1nc2c(cc1S(=O)(=O)c1ccccc1)CCc1c-2cnn1-c1ccc(Cl)cc1", "growth": "88.3%"}, {"smiles": "CN(CC(=O)N(Cc1ccc(C2CCCCC2)cc1)c1ccc(C(=O)NO)cc1)S(=O)(=O)c1c(F)c(F)c(F)c(F)c1F", "growth": "108%"}, {"smiles": "COc1cc(-c2nc3ccccc3s2)ccc1NC(=O)COc1ccc(Cl)cc1", "growth": "29%"}, {"smiles": "CSc1[nH]c2ncnc(N)c2c1C#N", "growth": "105%"}, {"smiles": "O=C1Nc2c(ccc(Cl)c2Cl)/C1=C/c1cc(Br)c(O)c(Br)c1", "growth": "13.4%"}, {"smiles": "NS(=O)(=O)N(c1cc(C(F)(F)F)cc(C(F)(F)F)c1)C1CCN(Cc2ccc(F)cc2)CC1", "growth": "81.6%"}, {"smiles": "COc1nc2c(cc1S(=O)(=O)c1ccccc1)CCc1c-2cnn1Cc1ccccc1", "growth": "42%"}, {"smiles": "CN1CCN(Cc2ccc(NC(=O)c3[nH]ncc3Nc3ccnc4ccsc34)cc2)CC1", "growth": "56.6%"}, {"smiles": "CC1(C)CC(C(=O)OCCCCCCCCCCC[P+](c2ccccc2)(c2ccccc2)c2ccccc2)C(C)(C)N1O", "note": "(centres undefined)", "growth": "-71.3% (active)"}, {"smiles": "C=CC[N+]1(CC)CCN=C1CCCCCCCCCCCCCCCCC", "note": "(centres undefined)", "growth": "-31.4% (active)"}]}]}
